GLP1R inv ag: qHTS of GLP-1 Receptor Inverse Agonists (Inhibition Mode). 410,000 compounds, 1.6% hits. Potency, µM (top dose mostly 38.3 µM), actives largely listed as inhibitors. AID 624417, 2012. HEK293 GLP-1R CRE-luciferase, luminescence, 24 h; GLP-1R form is constitutively active; note: nearly all actives have a fitted effect of over 55% in size
Target sequence (P43220 whole entry, looked up): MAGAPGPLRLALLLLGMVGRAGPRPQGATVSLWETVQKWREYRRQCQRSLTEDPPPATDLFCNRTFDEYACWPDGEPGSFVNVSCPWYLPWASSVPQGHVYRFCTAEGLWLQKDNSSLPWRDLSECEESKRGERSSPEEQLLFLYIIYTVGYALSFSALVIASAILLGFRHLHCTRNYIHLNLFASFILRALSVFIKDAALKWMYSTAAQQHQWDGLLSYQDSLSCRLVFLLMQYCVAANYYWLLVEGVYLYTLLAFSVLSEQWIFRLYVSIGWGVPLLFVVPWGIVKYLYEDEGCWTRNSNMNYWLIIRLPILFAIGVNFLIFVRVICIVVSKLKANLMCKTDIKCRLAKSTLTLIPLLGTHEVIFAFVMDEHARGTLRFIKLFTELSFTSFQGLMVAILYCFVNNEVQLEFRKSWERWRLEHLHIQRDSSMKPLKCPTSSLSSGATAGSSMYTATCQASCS
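Inverse agonism was detected as reduced cAMP-driven luciferase luminescence after 24 h compound treatment. The cells were HEK293 clones expressing constitutively active human GLP-1R with the reporter. Reporter-only and GPR119 cell lines served as counterscreen controls.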
HEK293 tox: qHTS of GLP-1 Receptor Inverse Agonists: Cytotox Screen | HEK293 cAMP-luciferase reporter cells, luminescence, 24 h | Potency, µM (doses to about 38.3 µM), most hits filed as inhibitors | 410,000 compounds, 0.13% hits;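 note: loss of luciferase light is scored as toxicity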
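Seeding density was 200 cells/uL; after overnight-length (12 h) culture, 23 nL compounds went on for 24 h at 37 °C. Readout used a luciferase detection reagent, luminescence taken after 12 min at room temperature.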
GLP-1R agonist: qHTS of GLP-1 Receptor Agonists; HEK293 GLP-1R CRE-luciferase, luminescence, 4-6 h; cells express a hypersensitive GLP-1R form; Potency, µM (series often up to 45.6 µM), usual class: activators; 380,000 compounds, 0.007% hits; AID 624172, 2012
PTHR1 agonist: qHTS for PTHR1 Agonists: Primary Screen | HEK293 GP2 PTHR1 cells, GloSensor cAMP luminescence, 1 h | Potency, µM (highest dose often 115 µM), usual class: activators | 410,000 compounds, 0.075% hits | Parathyroid hormone/parathyroid hormone-related peptide receptor (Homo sapiens), Q03431 | AID 743266, 2014; note: nearly all actives have a fitted effect of over 55% in size
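HEK-293-derived GP2 cells expressing PTHR1 and a GloSensor cAMP reporter, 3,000/well, plated overnight, given luciferin plus IBMX (each 0.5 mM as added) for 1 h at 37 °C, then compound for 1 h at 37 °C. Luminescence was read after 15 min at room temperature.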
Each line names hits and unclear results; the compound was inactive in the other large screens. Most compounds without a hit are left out; they make up all but 1.7% or so of the library. Calls come from the whole dose curve; as a rule, active = well fitted curve in the direction sought with a large enough effect; inconclusive = small, poorly fitted or top-dose-only effect, or another doubt; inactive = no such curve, though single readings can be large; an effect the other way counts as inactive or inconclusive.

CCc1ccc(NC(=O)c2cccc(N3CCCS3(=O)=O)c2)cc1	GLP1R inv ag inconclusive (no result: GLP-1R agonist)
O=C(COc1ccc(-c2nnco2)cc1)N1CCN(S(=O)(=O)c2ccc3ccccc3c2)CC1	none
COc1ccc(OC)c(CC2C(=O)Nc3ccc(Br)cc32)c1 (configuration not stated)	none (no result: GLP-1R agonist)
COc1ccc(/C=C/c2ccc3cccc(O)c3n2)c(OC)c1OC	GLP1R inv ag 2.5µM
O=C(Nc1ccc(F)cc1)Nc1ccc(S(=O)(=O)N2CCCC2)cc1	GLP1R inv ag 8.9µM
CCOP(=O)(OCC)C(NC(=O)Nc1cccc(Cl)c1)c1ccccc1 (configuration not stated)	GLP1R inv ag 7.94µM
CCC12CN3CC(C)(CN(C1)C3c1c(C)n(C)c3ccccc13)C2=O (configuration not stated)	none (no result: GLP-1R agonist)
CC(C)N(CCNCC(O)COc1ccc(C(C)(C)c2ccccc2)cc1)C(C)C (configuration not stated)	GLP1R inv ag 4µM, HEK293 tox inconclusive
Cc1ccc(N2C(=O)CCSC23C(=O)N(Cc2ccccc2)c2ccccc23)cc1 (configuration not stated)	none (no result: GLP-1R agonist)
COc1cccc2[nH]c3c(N4CCCCC4)ncnc3c12	none
Cc1ccc(N(C)S(=O)(=O)c2cccc(C(=O)NCC(c3ccco3)N3CCCC3)c2)cc1 (configuration not stated)	GLP1R inv ag 10µM
O=C(NCCCn1ccnc1)c1ccc(N2CCCCCC2)c([N+](=O)[O-])c1	GLP1R inv ag 5µM
CCOc1ccc(-n2c(SCC(=O)Nc3cc(C)ccc3C)nc3c([nH]c4ccccc43)c2=O)cc1	none
Cc1nn2c(NCC(C)C)c3c(nc2c1-c1ccccc1)CCC3	none
Cc1c(C)c2cccnc2c2ncccc12	GLP1R inv ag inconclusive, HEK293 tox 0.891µM, PTHR1 agonist inconclusive
Cc1ccc2[nH]c3c(c2c1)CCCC3=O	none
CC(CO)NS(=O)(=O)c1cc(Cl)ccc1F (configuration not stated)	none
COc1ccc(NC(=O)C(c2ccc(Cl)cc2)C(C)C)cn1 (configuration not stated)	GLP1R inv ag 7.9µM
CC(C)(C)OC(=O)NCCCCCNC(=O)c1nc[nH]c1C(=O)NCC(=O)OCc1ccccc1	GLP1R inv ag 11.2µM
CC1CCC(C(C)C)C(=O)C1 (configuration not stated)	none (no result: GLP1R inv ag, HEK293 tox, PTHR1 agonist)
NC(=O)CC(O)c1cccc(Cl)c1 (configuration not stated)	none
CC1(C(=O)Nc2cccc3c2CCCC3)CCN1C(=O)CCC1CCCC1 (configuration not stated)	GLP1R inv ag 11.2µM
CCCc1ccc2oc(C(=O)NCCN3CCCC(O)C3)c(C)c2c1 (configuration not stated)	GLP1R inv ag 10µM
O=C(O)CSc1cccc[n+]1[O-]	none
C[C@@H]1COC(=O)[C@@H](CC(=O)OC(C)(C)C)C/C=C\C[C@@H](CC(=O)NCCO)C(=O)N1	none
CCCn1c(SCc2nc(-c3ccccc3OCC)no2)nnc1-c1ccc(Cl)cc1	GLP1R inv ag 10µM (no result: GLP-1R agonist)
CN1CCCC1CCNc1ccc2sc3ccccc3c(=O)c2c1 (configuration not stated)	GLP1R inv ag 14µM, HEK293 tox inconclusive
COc1ccc(Cn2c(C3CCCCC3)nc3c(c(=O)c4ccccc4n3C)c2=O)cc1	none
O=[N+]([O-])c1cc(C(F)(F)F)ccc1NCCNC(=S)Nc1ccc(Cl)cc1	GLP1R inv ag 11µM
CC(C)C[C@H](NC(=O)c1[nH]cnc1C(=O)N[C@@H](C)c1ccccc1)C(=O)OC(C)(C)C	GLP1R inv ag 10µM, HEK293 tox inconclusive
O=C(Cc1ccc(Cl)cc1)c1c[nH]c(C(=O)NCc2cccnc2)c1	GLP1R inv ag 2.8µM, HEK293 tox inconclusive
Cc1ccc(C)c(NC(=S)NC(NC(=O)/C=C/c2ccccc2)C(Cl)(Cl)Cl)c1 (configuration not stated)	GLP1R inv ag 3.5µM
O=C(/C(=C/c1ccc(Cl)cc1)c1nc2ccccc2[nH]1)c1cccs1	GLP1R inv ag 4.5µM, HEK293 tox inconclusive
CCCCC(CC)C(=O)Oc1ccc(O)c(C(C)(C)C)c1 (configuration not stated)	GLP1R inv ag 5.6µM, HEK293 tox inconclusive
NC(=O)c1ccccc1NC(=O)CN1CCN(Cc2ccccc2)CC1	none
CN1CCC(N(Cc2cccs2)c2ccccc2)CC1	none (no result: GLP1R inv ag, HEK293 tox, PTHR1 agonist)

Assay outcomes deposited in PubChem BioAssay by National Center for Advancing Translational Sciences (NCATS).
